Measurements published in PubChem BioAssay (NCATS).
Inconclusive results are not listed. Where a call stands in place of a potency, no number is given. The source made the active and inactive calls. Calls follow the shape of the dose curve; as a rule, active = well fitted inhibition curve with a large enough effect; inconclusive = small, poorly fitted or top-dose-only effect; inactive = no such curve, though single readings can be large or run the other way.

How the values were obtained:
[1] = test system: Zika virus NS2B-NS3 protease (unlinked complex); test: Primary screen GU Rhodamine qHTS for Zika virus inhibitors: Unlinked NS2B-NS3 protease assay (AID 1347159); also: nearly all actives have a fitted effect of over 60% in size; also: potency is read from the fitted curve at half-maximal effect
Summary of the method: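 A qHTS format was used, with compound concentrations ranging up to 114 microM. Each compound was preincubated with 25 nM NS2B-NS3 protease, and the substrate was then added at 1.5 microM. Curves were fitted with a 4-parameter Hill model.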

[2] = test system: Zika virus NS2B-NS3 protease (linked construct); test: Primary screen NINDS Rhodamine qHTS for Zika virus inhibitors (AID 1347160); also: nearly all actives have a fitted effect of over 55% in size
Summary of the method: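 Kinetic fluorescence (Ex 480 nm, Em 540 nm) over 15 min with 1.5 microM Rhodamine110 peptide and 25 nM linked protease.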

| Compound | Potency [1] | Potency [2] |
| --- | --- | --- |
| COc1cc(OC)c2c(=O)[nH]c(-c3cc(C)c(OCCO)c(C)c3)nc2c1 | inactive | inactive |
| C=C1C(=O)O[C@@H]2[C@H]1CCC(C)=C(CCC(=O)O)[C@@]2(C)O | inactive | inactive |
| CC(=O)OC[C@]12[C@H](OC(C)=O)[C@H](OC(=O)c3ccccc3)[C@@H]3[C@@H](OC(C)=O)[C@]1(OC3(C)C)[C@H](C)C[C@H](OC(C)=O)[C@@H]2OC(=O)c1ccccc1 | inactive | inactive |
| Cc1ccc(F)cc1S(=O)(=O)N[C@@H]1CCN(Cc2ccc(OC(C)C)cc2)C1 | inactive | inactive |
| COC1=CC(=O)C=C(C)C12Oc1c(Cl)c(OC)cc(OC)c1C2=O (centres undefined) | inactive | inactive |
| Cc1nc2ccc(CN(C)c3ccc(C(=O)NC(CCC(=O)O)C(=O)O)s3)cc2c(=O)[nH]1 (centres undefined) | inactive | inactive |
| CC1=CC2/C=C(\C)CCC(O)C(=O)C(O)CC(=O)C23C(=O)NC(CC(C)C)C3C1C (centres undefined) | inactive | inactive |
| Cc1nc(C#Cc2ccnc(Cl)c2)c(C)n1-c1ccc(OC(F)(F)F)cc1 | inactive | inactive |
| CC(=O)O[C@@H]1C[C@@]23C[C@@]24CC[C@H](O[C@@H]2OC[C@H](O)[C@H](O)[C@H]2O)C(C)(C)[C@@H]4CC[C@H]3[C@]2(C)[C@@H](O)C34O[C@H](C[C@@H](C)[C@@H]3[C@@]12C)[C@@H](C(C)(C)O)O4 | inactive | inactive |
| Cc1cc(F)ccc1-c1nc(NCCN=C(N)NC#N)nc2c1ccc(=O)n2-c1c(F)cccc1F | inactive | inactive |
| O=C(Nc1ccc(Cl)cc1)C1CCCN(C(=O)c2cccc(-c3ccco3)c2)C1 (centres undefined) | inactive | inactive |
| C=C1CC[C@@H]2[C@](C)(CO)[C@H](O)CC[C@@]2(C)[C@@H]1C/C=C1/C(=O)OCC1O (some centres undefined) | inactive | inactive |
| CCc1cccc(CC)c1-n1c(C=C(C)C)c(C(=O)N2CCNCC2)cc(-c2nc(-c3ccc(C(F)(F)F)cc3)cs2)c1=O | inactive | inactive |
| CC(C)NC(=O)N1CC[C@H](N=C2Nc3cc(F)ccc3N(CC(F)F)c3ccc(Cl)cc32)C1 | inactive | inactive |
| COC1CC(O[C@H]2CC[C@]3(C)C4CC[C@@]5(C)C(=O)[C@]4(CC[C@@H]3C2)CC[C@@H]5C2=CC(=O)OC2)OC(C)C1OC1OC(COC2OC(CO)C(O)C(O)C2O)C(O)C(O)C1O (some centres undefined) | inactive | inactive |
| C=CC(=O)Nc1ccc2ncnc(Nc3cccc(Br)c3)c2c1 | 44.7 µM (active) | inactive |
| Nc1nc2c(ncn2C2OC3COP(=O)(O)OC3C2O)c(=O)[nH]1 (centres undefined) | inactive | inactive |
